GSTO1 inh = blocks human GSTO1 in RBBP9 counter-screen | P78417 | actives 1.1% (n = 300,000) | AID 1974 | inhibition, % at 5.96 µM | recombinant GSTO1, activity-based probe fluorescence polarization;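 active = inhibition above the campaign mean inhibition plus 3 SD, cut at about 35% in these data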
PAD4 FP inh = inhibitors of human PAD4 | Q9UM07 | inhibition, % at 6.36 µM | recombinant PAD4, RCA probe fluorescence polarization | actives 0.41% (n = 330,000);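 active = percent inhibition above a cutoff equal to the mean of all tested compounds plus 3 SD, cut at about 15% in these data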
LYPLA1 counter = counter-screen for PME1 inhibitors: inhibitors of human LYPLA1; AID 2174; inhibition, % at 5.9 µM; recombinant LYPLA1, FP-Rh probe fluorescence polarization; O75608; actives 0.16% (n = 320,000);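 active = inhibition above the mean of all tested compounds plus 3 SD, set per campaign, cut at about 14% in these data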;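 note: inhibitors block serine hydrolase probe labeling of LYPLA1 so polarization falls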
Target sequence (O75608 whole entry, looked up): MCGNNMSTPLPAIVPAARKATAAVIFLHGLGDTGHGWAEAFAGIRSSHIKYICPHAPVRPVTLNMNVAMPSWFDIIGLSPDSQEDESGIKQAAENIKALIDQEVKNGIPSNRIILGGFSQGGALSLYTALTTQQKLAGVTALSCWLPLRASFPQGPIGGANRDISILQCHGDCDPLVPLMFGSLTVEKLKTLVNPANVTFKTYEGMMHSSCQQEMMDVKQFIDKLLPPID
LYPLA2 inh = LYPLA2 (human) inhibition in PME1 counter-screen. AID 2177. inhibition, % at 5.9 µM. actives 0.38% (n = 320,000). recombinant LYPLA2, FP-Rh probe fluorescence polarization. O95372;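 active = inhibition above the screen-wide mean plus 3 SD, limit set per campaign, cut at about 26% in these data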
PME-1 inh = blocks human protein phosphatase methylesterase 1. Q9Y570. inhibition, % at 5.9 µM. AID 2130. actives 0.53% (n = 320,000). recombinant PME-1, FP-Rh probe fluorescence polarization;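 active = inhibition above the campaign mean of all compounds plus 3 SD, cut at about 26% in these data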;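 note: competitive labeling of PME-1 active site by serine hydrolase directed probe; inhibitors block probe labeling so polarization falls and inhibition rises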
Target sequence (Q9Y570 whole entry, looked up): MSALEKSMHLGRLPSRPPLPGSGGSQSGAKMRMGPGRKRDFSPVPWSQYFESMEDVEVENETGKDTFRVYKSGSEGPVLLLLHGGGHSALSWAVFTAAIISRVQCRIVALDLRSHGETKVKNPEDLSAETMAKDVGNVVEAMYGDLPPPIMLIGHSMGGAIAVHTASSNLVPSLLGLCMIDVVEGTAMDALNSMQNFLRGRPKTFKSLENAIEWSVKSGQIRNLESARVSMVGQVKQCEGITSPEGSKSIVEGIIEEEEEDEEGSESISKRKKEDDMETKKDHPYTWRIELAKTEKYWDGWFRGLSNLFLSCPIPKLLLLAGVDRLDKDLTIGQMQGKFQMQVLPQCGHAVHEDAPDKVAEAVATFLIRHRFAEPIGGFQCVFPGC
Fam108B counter = counter-screen for RBBP9 inhibitors: inhibitors of mouse Fam108B | recombinant Fam108B, FP-Rh probe fluorescence polarization | inhibition, % at 9.51 µM | AID 1947 | actives 0.33% (n = 300,000);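 active = inhibition above the screen mean inhibition plus 3 SD, computed separately per campaign, cut at about 18% in these data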;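 note: inhibitors lower polarization as less probe binds the enzyme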
Fam108b inh conf = confirmation of mouse Fam108b serine hydrolase inhibitors. actives 44% (n = 930). AID 1978. recombinant Fam108b, FP-Rh probe fluorescence polarization. shares compounds with Fam108B counter. inhibition, % at 9.51 µM;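 active = inhibition above a limit from the primary screen, the mean over all compounds plus 3 SD, cut at about 19% in these data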;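 note: inhibitors free the probe so polarization falls as inhibition rises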
Fam108b inh = inhibits mouse Fam108b in gel-based ABPP; recombinant Fam108b, fluorophosphonate probe; shares compounds with Fam108B counter; inhibition, % at 20 µM; actives 44% (n = 260); AID 588649; in the data active = inhibition above about 40%
A number is an active result; – = inactive; · = no result given. This is a sample that favours compounds with a hit; in the whole collection about 1.7% have one here.

SMILES | GSTO1 inh | PAD4 FP inh | LYPLA1 counter | LYPLA2 inh | PME-1 inh | Fam108B counter | Fam108b inh conf | others
O=C(Nc1cc(Sc2nc3ccccc3s2)cc([N+](=O)[O-])c1)c1cccc(F)c1F | – | – | – | – | – | 19 | 25
Clc1ccccc1C(c1ccccc1)(c1ccccc1)n1ccnc1 | – | – | – | – | – | 31.9 | 46.4 | Fam108b inh=45.0
O=C(C1=NN[C@@H]2C(=O)N(c3cccc(F)c3)C(=O)[C@H]12)c1cnccn1 | – | – | – | – | – | – | ·
Cc1ccc(C)n1Cc1ccc(C(=O)O)cc1 | 58.5 | – | – | – | – | 37.4 | ·
CN(C)c1ccc(C=NN2C(=S)SC(C)(C)C2N(O)C(=O)Nc2ccc([N+](=O)[O-])cc2)cc1 (centres undefined) | · | · | · | · | · | · | · | Fam108b inh=95
O=C(NN=Cc1cc(Cl)c(O)c(Cl)c1)c1cc2c(ccc3ccccc32)o1 | · | · | · | · | · | · | · | Fam108b inh=–
O=[N+]([O-])c1ccc(S(=O)(=O)Nc2ccc(-c3csc(-c4ccccc4)n3)cc2)cc1 | – | – | – | – | – | 25 | –
Cc1ccc(NC(=O)C(C)OC(=O)COc2cccc(C(F)(F)F)c2)cc1 (centres undefined) | · | – | – | – | – | · | ·
NNC(=O)c1oc2nc(-c3cccs3)cc(-c3ccco3)c2c1N | – | – | – | – | – | 24.5 | 23.7
O=C(CNC(=O)c1ccco1)NNC(=O)c1cccc(Cl)c1 | · | – | · | · | · | · | ·
CCOC(=O)c1c(NC(=O)Nc2ccccc2)sc(C)c1C | – | – | – | – | – | 22.2 | –
CCOCCCN1CC(=O)N2[C@@H](Cc3c([nH]c4ccccc34)C2(C)C)C1=O | – | – | – | – | – | – | ·
C/C(=N\NC(=O)CSCc1ccccc1Br)c1cccc([N+](=O)[O-])c1 | – | – | – | – | – | – | ·
Cc1cc(C)c2c(CN3CCCCC3)cc(=O)oc2c1 | – | – | – | – | – | – | ·
COc1ccc(-c2csc(Nc3ncccc3C)n2)cc1OC | – | – | – | – | – | – | ·
O=C(NCC1CCCO1)C1CCN(S(=O)(=O)c2cccc3nonc23)CC1 (centres undefined) | – | – | – | – | – | – | ·
O=C(NCc1ccco1)c1sc(=S)n2c1[nH]c(=O)c1ccccc12 | – | – | – | – | – | 38.2 | 33.7 | Fam108b inh=–
Cc1ccc(C(C)C)c(OCc2ccc(C(=O)N/N=C/c3ccc(O)cc3O)cc2)c1 | – | – | – | – | 35.4 | 28.1 | –
Cc1noc(C)c1S(=O)(=O)N(C)C[C@H]1Oc2ccc(NS(=O)(=O)c3cn(C)cn3)cc2C(=O)N([C@H](C)CO)C[C@@H]1C | · | – | · | · | · | · | ·
CC(C)(C)c1ccc(NC(=O)c2ccsc2)cc1 | – | – | – | – | – | – | ·
Nc1c(S(=O)(=O)c2cccc(Cl)c2)c2nc3ccccc3nc2n1N=Cc1ccc(O)c(O)c1 | · | · | · | · | · | · | · | Fam108b inh=80
COc1ccc(/C=C(\C#N)C(=O)NCCc2ccccc2)cc1OCc1ccccc1 | – | – | – | – | – | – | ·
CC(=O)n1cc(CO)c2ccccc21 | – | – | – | – | – | – | ·
COc1ccc(/C=N/NC(=O)c2cc(C34CC5CC(CC(C5)C3)C4)[nH]n2)cc1O | – | – | – | – | – | 24.1 | –
Cc1cc(=O)oc2cc(OCc3ccccc3)ccc12 | – | – | – | – | – | – | ·
SMILES | GSTO1 inh | PAD4 FP inh | LYPLA1 counter | LYPLA2 inh | PME-1 inh | Fam108B counter | Fam108b inh conf | others
N#CC(C#N)=C1NC2(CCCCC2)Cc2ccccc21 | – | – | – | – | – | – | ·
CC(C)(C)c1nc2scc(-c3cccs3)c2c(=O)o1 | – | – | – | – | – | 54.9 | 106.1 | Fam108b inh=85.0
CC(C)c1onc(C(=O)NC2CCCCC2)c1[N+](=O)[O-] | 37 | – | – | – | – | – | ·
O=C1CCCC(O)=C1N=Nc1ccc(C(=O)O)cc1 | – | – | – | – | – | 25 | 20
O=C(Cc1cc(=O)[nH][nH]1)N/N=C/c1ccccc1Cl | – | – | – | – | – | – | ·
CN(C)c1ccc(/C=N/N2C(=S)SC(C)(C)C2N(O)C(=O)Nc2ccc([N+](=O)[O-])cc2)cc1 (centres undefined) | – | – | – | – | – | 33 | 100
N#CCCN(C(=O)COC(=O)c1nc(Cl)ccc1Cl)c1ccccc1 | – | – | – | – | – | – | ·
O=C(Nc1cccc(Cl)c1)c1cccc(N2C(=O)C3CC=CCC3C2=O)c1 (centres undefined) | – | – | – | – | – | – | ·
O=C(CCCN1C(=O)c2cccc3cccc(c23)C1=O)NCc1cccs1 | – | – | – | – | – | 21.9 | 27.3
Nc1nc(SCC(=O)NCCCN2CCOCC2)nc2sc3c(c12)CCC3 | – | – | – | – | – | – | ·
O=C(COC(=O)c1ccc([N+](=O)[O-])s1)Nc1ccc(F)cc1 | · | – | – | – | – | · | ·
COc1cc(-c2nc(-c3ccc4c(c3)-c3ccccc3S4(=O)=O)c(-c3ccccc3)[nH]2)cc(OC)c1OC | – | – | – | – | – | 29.0 | –
Cc1cc(C(=O)N/N=C/c2cc(N=Nc3ccccc3)ccc2O)n[nH]1 | – | – | – | – | – | 20.2 | –
Cc1cc(C)nc(SCc2ccc(C(=O)N/N=C/c3cccc(O)c3O)cc2)n1 | – | – | – | – | 26 | 50 | 82
Cc1ccc(Nc2ccc(C(N)=O)cc2[N+](=O)[O-])cc1C | – | – | – | – | – | – | ·
CCc1cc(C(=O)NCC2CCCO2)sc1C (centres undefined) | – | – | – | – | – | – | ·
CCOc1cc(/C=C2\N=C(SCC)SC2=O)cc([N+](=O)[O-])c1OC(C)=O | – | – | – | – | 35.0 | – | ·
Cc1ccc(C(C)C)c(OCc2ccc(C(=O)N/N=C/c3ccc(C(=O)O)cc3)cc2)c1 | – | – | – | – | – | – | ·
CC(=O)n1cc(N(C(=O)CCl)c2ccc([N+](=O)[O-])cc2)c2ccccc21 | 75.4 | 19.5 | – | – | – | – | ·
O/N=C/c1ccccc1Oc1ccc(Cl)cc1 | – | – | – | – | – | – | ·
Nc1ccc(C(=O)N/N=C\c2cc(N=Nc3cccc4ccccc34)ccc2O)cc1 | – | – | – | – | 39.7 | 20.8 | –
Brc1ccc(C2=Nc3cccc4cccc(c34)N2)o1 | – | – | – | – | – | 19.5 | –
Cc1ccc(-n2[nH]c(C)c(/C=N/Nc3ccc([N+](=O)[O-])cc3[N+](=O)[O-])c2=O)cc1C | – | – | – | – | 30 | 25 | –
COc1ccc(C)cc1NC(=O)CNc1ccc(C(C)=O)cc1 | – | – | – | – | – | – | ·

Assay outcomes (PubChem BioAssay)
